Reference: PubChem BioAssay (NCATS)
Several values for one entry are separate records, joined by “and”; a condition that tells them apart may be missing. Identical values can stand only once. Results filed as inconclusive are left out. Activity calls are given as the source filed them. Unless noted, calls come from the whole dose curve; as a rule, active = well fitted curve in the direction sought with a large enough effect; inconclusive = small, poorly fitted or top-dose-only effect, or another doubt; inactive = no such curve, though single readings can be large; an effect the other way counts as inactive or inconclusive.

Legend:
[1] = Stat Signaling Pathway (AID 446; active = well fitted curve in either direction with a large enough effect, not every such curve was filed as active;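 note: ME-180 cervical cancer cells given 40 pM IL-6 alongside compound; SIE-controlled beta-lactamase reporter measured as 460/530 nm FRET emission ratio; % is set by controls: 0 for no effect and ±100 for the full control effect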); conditions: ME-180 (cervical carcinoma) SIE beta-lactamase reporter, IL-6 stimulated, 5 h
Summary of the method: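 IL-6/STAT signaling read in ME-180 cells via an SIE beta-lactamase reporter. Stimulus was 40 pM IL-6 (its AC50) for 5 hrs, so both activation and inhibition register.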

[2] = biological target: Mitogen-activated protein kinase 10 (Mus musculus) (UniProt Q61831); experiment: JNK3 AlphaScreen Assay (AID 530; active = well fitted curve in either direction with a large enough effect, not every such curve was filed as active;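 note: kinase came from lysate of stimulated human HepG2 cells; signal reports phosphorylation of biotinylated GST-cJun 1-79 at Ser73 with 10 µM ATP; % is set by controls: 0 for no effect and ±100 for the full control effect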)
Summary of the method: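 JNK3 came from HepG2 lysates pre-activated with IL-1beta and TNF-alpha and phosphorylated biotinylated GST-cJun (1-79) at 10 uM ATP, pH 7.6, room temperature. Compounds were titrated. AlphaScreen signal used anti-phospho-cJun (Ser73) antibody.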

[3] = biological target: 3',5'-cyclic-AMP phosphodiesterase 4B (Homo sapiens) (UniProt Q07343); experiment: qHTS Assay for Inhibitors of PDE-IV (AID 607; active = well fitted activation curve with a large enough effect in the main read-out, with a control signal flat, not every such curve was filed as active; note: % of control where 0% means no effect)
Chain of 3',5'-cyclic-AMP phosphodiesterase 4B (Homo sapiens) (Q07343 whole entry, looked up): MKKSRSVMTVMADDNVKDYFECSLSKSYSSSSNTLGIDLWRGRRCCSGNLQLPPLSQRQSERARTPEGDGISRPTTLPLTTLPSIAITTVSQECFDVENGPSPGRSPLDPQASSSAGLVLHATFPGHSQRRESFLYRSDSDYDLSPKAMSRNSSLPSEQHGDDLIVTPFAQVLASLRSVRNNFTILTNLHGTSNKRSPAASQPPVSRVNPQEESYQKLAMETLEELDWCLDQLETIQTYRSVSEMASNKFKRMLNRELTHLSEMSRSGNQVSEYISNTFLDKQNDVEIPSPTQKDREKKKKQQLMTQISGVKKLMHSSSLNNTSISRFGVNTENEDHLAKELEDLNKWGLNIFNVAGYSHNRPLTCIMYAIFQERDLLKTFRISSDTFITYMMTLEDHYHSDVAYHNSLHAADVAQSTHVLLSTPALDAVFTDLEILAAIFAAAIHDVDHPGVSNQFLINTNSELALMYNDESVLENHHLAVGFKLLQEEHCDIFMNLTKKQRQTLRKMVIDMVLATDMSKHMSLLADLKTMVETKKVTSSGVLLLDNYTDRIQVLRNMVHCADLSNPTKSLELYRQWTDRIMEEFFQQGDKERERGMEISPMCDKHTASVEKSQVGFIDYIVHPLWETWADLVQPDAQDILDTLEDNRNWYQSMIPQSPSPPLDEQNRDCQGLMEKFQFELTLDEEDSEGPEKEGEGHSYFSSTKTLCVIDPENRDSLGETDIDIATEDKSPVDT
Summary of the method: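 Live HEK293 cells with a modified cyclic nucleotide-gated (CNG) channel report intracellular cAMP via membrane-potential dye fluorescence (ex 535/em 590 nm). Endogenous PDE-IV was targeted. Compounds were tested at up to 22.9 uM final; RO 20-1724 100 uM served as control.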

[4] = biological target: Guanine nucleotide-binding protein G(i) subunit alpha-1 (Homo sapiens) (UniProt P63096); experiment: qHTS Assay for Inhibitors of RGS12 GoLoco Motif Activity (Green Fluorophore) (AID 879);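 note: 0% = labeled peptide with Gαi1 and full inhibition = labeled peptide alone without protein; negative values mean loss of peptide binding seen as reduced polarization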
Chain of Guanine nucleotide-binding protein G(i) subunit alpha-1 (Homo sapiens) (P63096 whole entry, looked up): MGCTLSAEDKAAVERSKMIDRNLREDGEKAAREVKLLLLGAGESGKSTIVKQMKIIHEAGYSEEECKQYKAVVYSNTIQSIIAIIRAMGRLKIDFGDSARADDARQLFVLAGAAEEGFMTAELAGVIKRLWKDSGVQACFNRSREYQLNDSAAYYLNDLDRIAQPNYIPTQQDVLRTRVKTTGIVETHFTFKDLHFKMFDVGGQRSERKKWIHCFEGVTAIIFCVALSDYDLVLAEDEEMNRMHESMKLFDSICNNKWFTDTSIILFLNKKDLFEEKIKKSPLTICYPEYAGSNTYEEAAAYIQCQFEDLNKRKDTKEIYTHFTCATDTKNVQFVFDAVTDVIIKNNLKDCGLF
Summary of the method: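 Fluorescence polarization assay: 50 nM Gαi1 with 10 nM FITC-labeled RGS12 GoLoco peptide in 10 mM Tris pH 7.5, 150 mM NaCl, 0.1 mM GDP, 0.05% NP40, 10 min at room temperature with compound.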

[5] = biological target: Muscarinic acetylcholine receptor M1 (Rattus norvegicus) (UniProt P08482); experiment: qHTS Assay for Antagonists of Acetylcholine Muscarinic M1 Receptor: Kinetic Measurement of Intracellular Calcium Response (AID 943); note: potency is the fitted concentration of half-maximal effect; nearly all actives have a fitted effect of over 75% in size
Chain of Muscarinic acetylcholine receptor M1 (Rattus norvegicus) (P08482 whole entry, looked up): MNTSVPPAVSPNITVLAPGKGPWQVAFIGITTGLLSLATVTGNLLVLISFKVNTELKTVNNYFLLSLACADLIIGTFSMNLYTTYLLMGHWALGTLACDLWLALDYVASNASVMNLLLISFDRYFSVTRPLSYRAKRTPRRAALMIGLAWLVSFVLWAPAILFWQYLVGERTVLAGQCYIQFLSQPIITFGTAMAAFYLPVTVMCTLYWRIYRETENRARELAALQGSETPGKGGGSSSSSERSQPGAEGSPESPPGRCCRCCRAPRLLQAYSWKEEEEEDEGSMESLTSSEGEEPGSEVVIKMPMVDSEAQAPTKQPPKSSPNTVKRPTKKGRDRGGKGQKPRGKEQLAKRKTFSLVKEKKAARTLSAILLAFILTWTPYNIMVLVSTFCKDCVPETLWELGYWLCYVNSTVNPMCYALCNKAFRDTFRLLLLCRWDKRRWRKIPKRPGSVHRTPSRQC
Summary of the method: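 CHO cells stably expressing rat M1 were loaded with no-wash Fluo-4 dye for 1 h at 37C, pre-incubated 10 min with compound, then challenged with EC80 carbachol (100 nM final); kinetic calcium read 4 min, peak/basal ratio.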

[6] = biological target: Pyruvate kinase PKM (Homo sapiens) (UniProt P14618); experiment: qHTS Assay for Activators of Human Muscle Pyruvate Kinase (AID 954; active = well fitted curve in the direction sought with a large enough effect, not every such curve was filed as active;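 note: 0% = uninhibited enzyme and -100% = no enzyme or full thiadiazolimine inhibition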)
Summary of the method: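 Enzyme was run at intermediate activity so both inhibitors and activators could be detected. ATP formed from ADP and PEP by 0.1 nM human PKM2 during a 1 h room-temperature incubation was quantified by coupled luciferase luminescence.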

[7] = biological target: alpha-glucosidase (Oryza sativa, rice) (UniProt Q653V4); experiment: Counterscreen for Glucocerebrosidase Inhibitors: qHTS Assay for Rice alpha-Glucosidase at pH 5.0 (AID 997);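 note: 0% = full activity with enzyme and -100% = basal without enzyme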
Summary of the method: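 Rice alpha-glucosidase (4 nM final) with 400 uM 4-methylumbelliferyl-alpha-D-glucopyranoside in citrate buffer pH 5.0, 20 min at room temperature, stopped at pH 10; fluorescence 365/440 nm, compounds 0.7 nM–77 uM, AC50 from Hill fits.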

[8] = qHTS Assay for Lipid Storage Modulators (AID 1519; calls by dose curve); conditions: Drosophila S3 cells, BODIPY lipid droplet/cell ratio, laser cytometry, cells loaded with oleic acid
Summary of the method: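 Cells seeded at 5,000 per well were treated with compounds over a concentration series and loaded with oleic acid (400 uM, as added). Lipid droplet fluorescence (488 nm excitation, 500-530 nm channel) was read by laser-scanning cytometry and normalized to 20 uM Triacsin C.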

[9] = biological target: Ubiquitin carboxyl-terminal hydrolase 1 (Homo sapiens) (UniProt O94782); experiment: Inhibitors of USP1/UAF1: Pilot qHTS (AID 504865);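 note: rhodamine fluorescence freed from ubiquitin-rhodamine substrate followed over time; top concentration of the series differs between compounds; % is set by controls: 0 for no effect and ±100 for the full control effect; nearly all actives have a fitted effect of over 35% in size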
Chain of Ubiquitin carboxyl-terminal hydrolase 1 (Homo sapiens) (O94782 whole entry, looked up): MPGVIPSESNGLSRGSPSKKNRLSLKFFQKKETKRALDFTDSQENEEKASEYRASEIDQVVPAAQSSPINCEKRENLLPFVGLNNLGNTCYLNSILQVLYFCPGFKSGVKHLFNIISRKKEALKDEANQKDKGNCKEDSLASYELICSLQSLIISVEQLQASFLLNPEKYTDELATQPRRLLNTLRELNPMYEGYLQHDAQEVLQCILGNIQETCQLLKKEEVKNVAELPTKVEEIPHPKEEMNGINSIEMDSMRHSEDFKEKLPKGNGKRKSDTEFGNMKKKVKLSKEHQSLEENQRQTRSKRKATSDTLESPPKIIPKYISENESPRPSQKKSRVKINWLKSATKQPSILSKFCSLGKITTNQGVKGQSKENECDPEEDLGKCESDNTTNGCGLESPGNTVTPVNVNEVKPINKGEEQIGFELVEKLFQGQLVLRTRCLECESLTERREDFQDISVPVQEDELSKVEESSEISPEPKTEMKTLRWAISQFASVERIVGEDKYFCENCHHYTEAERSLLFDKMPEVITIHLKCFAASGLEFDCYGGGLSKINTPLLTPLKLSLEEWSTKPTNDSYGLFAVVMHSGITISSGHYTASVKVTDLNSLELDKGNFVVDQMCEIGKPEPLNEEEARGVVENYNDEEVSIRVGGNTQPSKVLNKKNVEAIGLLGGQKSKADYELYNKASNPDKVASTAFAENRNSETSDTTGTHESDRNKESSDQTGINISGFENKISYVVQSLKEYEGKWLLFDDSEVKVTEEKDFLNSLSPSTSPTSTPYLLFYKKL
Summary of the method: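 In 50mM HEPES pH 7.8 containing 0.5mM EDTA, 1mM TCEP, 0.1 mg/ml BSA and 0.01% Tween-20, 1nM USP1/UAF1 is exposed to compound for 15 min, then Ub-Rho (150nM final) is added and fluorescence is read over time.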

[10] = biological target: DNA dC->dU-editing enzyme APOBEC-3G (Homo sapiens) (UniProt Q9HC16); experiment: qHTS for inhibitors of Vif-A3G interactions: Validation (AID 588379); note: 0% is about no effect
Chain of DNA dC->dU-editing enzyme APOBEC-3G (Homo sapiens) (Q9HC16 whole entry, looked up): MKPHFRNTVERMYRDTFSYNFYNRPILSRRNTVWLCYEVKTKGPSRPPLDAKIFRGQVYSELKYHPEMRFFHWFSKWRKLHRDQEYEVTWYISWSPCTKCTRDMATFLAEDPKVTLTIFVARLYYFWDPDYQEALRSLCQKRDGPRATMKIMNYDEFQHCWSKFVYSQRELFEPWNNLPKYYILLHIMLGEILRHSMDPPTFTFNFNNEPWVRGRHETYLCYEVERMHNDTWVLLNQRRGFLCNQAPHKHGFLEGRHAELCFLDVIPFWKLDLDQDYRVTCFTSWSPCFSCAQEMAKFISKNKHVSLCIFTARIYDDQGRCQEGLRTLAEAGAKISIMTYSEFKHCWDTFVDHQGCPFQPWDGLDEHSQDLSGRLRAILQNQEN
Summary of the method: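 HeLa cells stably expressing Vif and A3G-eYFP, 700 cells/well, incubated overnight at 37 deg C, then exposed to compound overnight at 37 deg C. Inhibition of Vif-mediated degradation read as increased yellow fluorescence (Ex 488/Em 500-530) by laser-scanning cytometry.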

[11] = tested on: Zika virus NS2B-NS3 protease; experiment: Primary screen GU AMC qHTS for Zika virus inhibitors (AID 1347154);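 note: 0% = no-inhibitor control and -100% = no-enzyme control; nearly all actives have a fitted effect of over 70% in size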
Summary of the method: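 Unlinked Zika NS2B hydrophilic domain/NS3 protease domain noncovalent complex (25 nM final) in 10 mM Tris-HCl pH 8.0, 0.01% Tween 20, with AMC peptide substrate. Fluorescence (ex 340, em 450 nm) change over 15 min, room temperature; percent inhibition fitted to 4-parameter Hill equation.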

[12] = biological target: Cytochrome P450 1A2 (Homo sapiens) (UniProt P05177); experiment: p450-cyp1a2 (AID 410; calls by dose curve;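 note: -100% = full effect of reference inhibitor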)
Chain of Cytochrome P450 1A2 (Homo sapiens) (P05177 whole entry, looked up): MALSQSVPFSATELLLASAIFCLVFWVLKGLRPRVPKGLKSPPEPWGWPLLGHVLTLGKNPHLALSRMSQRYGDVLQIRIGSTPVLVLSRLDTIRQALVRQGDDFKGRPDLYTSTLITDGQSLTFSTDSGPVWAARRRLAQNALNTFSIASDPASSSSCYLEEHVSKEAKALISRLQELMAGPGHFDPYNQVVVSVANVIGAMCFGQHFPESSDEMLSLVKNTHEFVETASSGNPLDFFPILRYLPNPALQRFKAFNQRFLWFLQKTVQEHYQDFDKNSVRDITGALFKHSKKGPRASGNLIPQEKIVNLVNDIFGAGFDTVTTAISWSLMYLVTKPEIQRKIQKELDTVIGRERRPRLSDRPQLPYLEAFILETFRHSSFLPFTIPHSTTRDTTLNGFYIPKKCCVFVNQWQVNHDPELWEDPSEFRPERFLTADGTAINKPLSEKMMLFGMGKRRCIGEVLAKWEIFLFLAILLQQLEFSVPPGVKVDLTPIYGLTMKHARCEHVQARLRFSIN
Summary of the method: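 Human CYP1A2 (20nM) demethylated Luciferin-ME at its Km (100uM) in 100mM KPO4. After 10 min compound preincubation, NADPH regeneration ran the reaction 60 min at room temperature. Luciferin was read by luminescence, normalized to 57 uM furafylline.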

[13] = biological target: Glucocorticoid receptor (Homo sapiens) (UniProt P04150); experiment: GR-GFP Redistribution (AID 450;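 active = compounds whose dose series gives a full or clear partial fitted curve of increased nuclear translocation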; note: potency is the fitted concentration of half-maximal effect); conditions: U2OS GR-GFP nuclear translocation, laser cytometry, 2 h
Chain of Glucocorticoid receptor (Homo sapiens) (P04150 whole entry, looked up, the tested form may be a part): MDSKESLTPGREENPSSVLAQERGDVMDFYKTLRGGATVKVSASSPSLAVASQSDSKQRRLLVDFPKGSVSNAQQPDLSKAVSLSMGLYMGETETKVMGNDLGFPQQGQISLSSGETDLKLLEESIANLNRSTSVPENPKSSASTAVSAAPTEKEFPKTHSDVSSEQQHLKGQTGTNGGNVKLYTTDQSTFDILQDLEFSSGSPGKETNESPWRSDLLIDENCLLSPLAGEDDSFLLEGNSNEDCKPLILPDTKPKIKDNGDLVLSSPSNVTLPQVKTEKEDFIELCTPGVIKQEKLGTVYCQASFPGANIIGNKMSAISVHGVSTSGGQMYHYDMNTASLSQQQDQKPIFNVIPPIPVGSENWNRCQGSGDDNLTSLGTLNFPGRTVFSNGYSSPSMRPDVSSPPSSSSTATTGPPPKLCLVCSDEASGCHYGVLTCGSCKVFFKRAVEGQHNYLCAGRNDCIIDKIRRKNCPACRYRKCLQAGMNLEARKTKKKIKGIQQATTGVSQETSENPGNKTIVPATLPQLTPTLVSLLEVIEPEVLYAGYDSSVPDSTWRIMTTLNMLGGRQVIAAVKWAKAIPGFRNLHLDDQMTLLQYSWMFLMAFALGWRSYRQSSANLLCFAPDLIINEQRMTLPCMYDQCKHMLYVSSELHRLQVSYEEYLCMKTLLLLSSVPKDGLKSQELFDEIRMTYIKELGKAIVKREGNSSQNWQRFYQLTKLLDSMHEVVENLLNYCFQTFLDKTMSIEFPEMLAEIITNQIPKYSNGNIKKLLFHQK

[14] = biological target: Glucocorticoid receptor (Homo sapiens) (UniProt P04150); experiment: GR-EFC Redistribution (AID 451; calls by dose curve; note: potency is the fitted concentration of half-maximal effect); conditions: CHO-K1 GR-EFC translocation, beta-gal luminescence, 2 h
Summary of the method: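 CHO-K1 cells stably expressing nuclear-localized β-gal enzyme acceptor and GR fused C-terminally to the enzyme donor fragment; ligand-driven nuclear translocation restores β-gal by complementation. Compounds titrated up to 46 uM final, 2 h at 37 °C; luminescence read.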

[15] = biological target: Cytochrome P450 3A4 (Homo sapiens) (UniProt P08684); experiment: qHTS Assay for Activators of Cytochrome P450 3A4 (AID 885); note: nearly all actives have a fitted effect of over 65% in size
Chain of Cytochrome P450 3A4 (Homo sapiens) (P08684 whole entry, looked up): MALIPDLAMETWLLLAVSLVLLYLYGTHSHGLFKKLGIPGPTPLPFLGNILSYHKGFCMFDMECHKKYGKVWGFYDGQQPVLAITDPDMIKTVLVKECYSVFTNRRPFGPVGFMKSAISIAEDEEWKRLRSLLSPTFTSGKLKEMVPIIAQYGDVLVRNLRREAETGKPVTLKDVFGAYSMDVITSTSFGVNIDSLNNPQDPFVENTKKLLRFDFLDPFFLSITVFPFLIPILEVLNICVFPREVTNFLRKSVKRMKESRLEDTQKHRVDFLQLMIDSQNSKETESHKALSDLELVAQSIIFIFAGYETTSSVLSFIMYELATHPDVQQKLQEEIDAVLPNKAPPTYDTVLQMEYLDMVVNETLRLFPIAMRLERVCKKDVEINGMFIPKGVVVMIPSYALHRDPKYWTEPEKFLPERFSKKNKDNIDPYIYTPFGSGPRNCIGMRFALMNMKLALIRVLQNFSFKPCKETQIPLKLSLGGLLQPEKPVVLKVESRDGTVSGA
Summary of the method: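 Quantitative HTS format: compounds preincubated with 20nM human CYP3A4 and Luciferin-PPXE substrate at KM, reaction started by NADPH regeneration, stopped after 60 min, luciferase luminescence read 20 min later.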

[16] = Primary qHTS for small molecule stabilizers of the endoplasmic reticulum resident proteome: Secreted ER Calcium Modulated Protein (SERCaMP) assay (AID 1508630); note: % is set by controls: 0 for no effect and ±100 for the full control effect
Summary of the method: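 GLuc-SERCaMP-expressing SH-SY5Y cells, pretreated 16 h with compound, are challenged with thapsigargin to empty ER calcium stores; after 4 h, coelenterazine is added directly to the medium and luminescence is imaged.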

[17] = NCATS anti-infectives library activity on HEK293 viability as a counter-qHTS vs the C. elegans viability qHTS (AID 1745854); note: % is set by controls: 0 for no effect and ±100 for the full control effect
Summary of the method: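 HEK293 cells, 1500 per well, exposed 24 hr at 37C in 5% CO2 to compounds in a 1:5 titration, up to 41.7 uM final. Viability read as CellTiter-Glo luminescence after 10 min at room temperature.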

[18] = biological target: Cytochrome P450 3A4 (Homo sapiens) (UniProt P08684); experiment: qHTS Assay for Inhibitors and Substrates of Cytochrome P450 3A4 (AID 884); note: potency is the fitted concentration of half-maximal effect; nearly all actives have a fitted effect of over 50% in size
Summary of the method: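 20 nM human CYP3A4 with 25 uM Luciferin-PPXE (at KM) in 200 mM KPO4, preincubated 10 min with compound; NADPH regeneration started a 60 min RT reaction. Luciferin detected by luminescence, normalized to 57 uM ketoconazole as full inhibition.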

[19] = measured here: cell count channel max response
[20] = measured here: lipid channel max response

Cc1ccc(/C(=C/CN2CCCC2)c2ccccn2)cc1
-0.659% and 14%: max response [8, 20]
inactive: activity, negative = inhibition ([1]; at 17.2 µM (top of the series)) 6.54% | activity, negative = inhibition ([1]; at 38 µM (top of the series)) -0.742% | Potency [2] | Potency [3] | outcome [4] | outcome [6] | outcome [7] | activity change, negative = inhibition ([8]; at 25.7 µM (top of the series)) -1.93% | activity change, negative = inhibition ([8]; at 57.5 µM (top of the series)) 3.43% | Potency [9] | Potency [10] | Potency [11]
active: Potency [5] 1.26 µM
0.155% and 8.83%: max response [8, 19]

C[C@H](N)C(=O)O
inactive: Potency [12] | Potency [13] > 46 µM | Potency [14] > 46 µM | Potency [2] | Potency [3] | activity change, negative = inhibition ([8]; at 57.5 µM (top of the series)) 1.23% | Potency [9] | Potency [10] | Potency [11]
-5.58%: max response [8, 20]
-6.7%: max response [8, 19]

CCN(CC)C[C@@H]1CCCCN1CC(=O)N1c2ccccc2C(=O)Nc2cccnc21
inactive: Potency [2] | Potency [3] | Potency [15] | Potency [10] | Potency [11] | Potency [16]

OC[C@H]1NC[C@H](O)[C@@H](O)[C@H]1O
27.8%: max response [8, 20]
inactive: Potency [12] | Potency [13] > 46 µM | Potency [2] | Potency [3] | activity change, negative = inhibition ([8]; at 57.5 µM (top of the series)) -0.744% | Potency [9] | Potency [10] | Potency [11] | outcome [17]
30%: max response [8, 19]

O=C1C=CC(=O)C2=C1C1c3ccccc3C2c2ccccc21
inactive: Potency [15] | Potency [11] | Potency [16]
active: Potency [18] 39.8 µM
